In PubChem BioAssay (EPA / NIEHS) one finds AC50 and outcome data, which are given here for five compounds.

Structures are written as SMILES. Some structures have more than one record in an assay (separate samples or runs), and their calls can disagree. Active and inactive are the calls of the source. The calls were made as follows: active = hit-call score of the fitted dose curve at least 0.9, where 1 is the maximum; inactive = score below 0.9.

Read-out in test [1]: Thrombomodulin, THBD (gene 7056)
The test can be described thus: BSK_CASM3C_Thrombomodulin: BioMAP Diversity Plus: CASM3C Assay for Thrombomodulin Biomarker Activity (AID 2283051).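 Also: thrombomodulin protein level measured by ELISA 24 h after dosing.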 The conditions noted are these: primary human coronary artery smooth muscle cells; actives raise or lower the signal.

Read-out in test [2]: Tissue Factor, F3 (gene 2152)
Briefly: BSK_CASM3C_TissueFactor: BioMAP Diversity Plus: CASM3C Assay for Tissue Factor Biomarker Activity (AID 2283052).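 Also: cell surface tissue factor protein level read by ELISA.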 The note with it: primary human coronary artery smooth muscle cells; actives raise or lower the signal.

Read-out in test [3]: Interferon-gamma inducible Protein 10 (IP10), CXCL10 (gene 3627)
The test can be described thus: BSK_hDFCGF_IP10: BioMAP Diversity Plus: hDFCGF Assay for Interferon-gamma inducible Protein 10 (IP10) Biomarker Activity (AID 2283053). The note with it: primary human foreskin fibroblasts; actives raise or lower the signal. A digest of the protocol:
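Chemical-treated human skin fibroblasts (primary) were sampled at 24 h for IP-10 by ELISA. Both increases and decreases relative to DMSO were scored.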

Read-out in test [4]: Urokinase-type plasminogen activator receptor (uPAR), PLAUR (gene 5329)
The test can be described thus: BSK_CASM3C_uPAR: BioMAP Diversity Plus: CASM3C Assay for Urokinase-type plasminogen activator receptor (uPAR) Biomarker Activity (AID 2283054).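 Also: cell-surface uPAR protein level quantified by ELISA.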 The note with it: primary human coronary artery smooth muscle cells; actives raise or lower the signal.

Read-out in test [5]: Vascular cell adhesion molecule 1 (VCAM1), VCAM1 (gene 7412)
The test can be described thus: BSK_CASM3C_VCAM1: BioMAP Diversity Plus: CASM3C Assay for Vascular cell adhesion molecule 1 (VCAM1) Biomarker Activity (AID 2283055).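 Also: VCAM-1 protein level quantified by ELISA on the cells.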 The conditions noted are these: primary human coronary artery smooth muscle cells; actives raise or lower the signal.

Read-out in test [6]: Collagen III, COL3A1 (gene 1281)
Briefly: BSK_hDFCGF_CollagenIII: BioMAP Diversity Plus: hDFCGF Assay for Collagen III Biomarker Activity (AID 2283056). The conditions noted are these: primary human foreskin fibroblasts; actives raise or lower the signal. The method in brief:
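Human foreskin primary fibroblasts were exposed to test chemicals for 24 h, after which collagen III was quantified by ELISA. Activity was fitted bidirectionally against DMSO as negative control and baseline.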

Read-out in test [7]: Interleukin-8 (IL8), CXCL8 (gene 3576)
The test can be described thus: BSK_hDFCGF_IL8: BioMAP Diversity Plus: hDFCGF Assay for Interleukin-8 (IL8) Biomarker Activity (AID 2283058). The conditions noted are these: primary human foreskin fibroblasts; actives raise or lower the signal. A digest of the protocol: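 hDFCGF human dermal fibroblasts; 24 h chemical exposure; IL-8 by ELISA; bidirectional curve fit vs DMSO baseline; gain or loss of signal scored.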

The nature of test [8]: BSK_hDFCGF_Proliferation: Cell Proliferation Assessment in the BioMAP Diversity Plus: hDFCGF Assay (AID 2283059).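 Also: curves fitted for both rise and fall of signal versus DMSO baseline.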 The conditions noted are these: primary human foreskin fibroblasts. The method in brief: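 This proliferation readout used SRB total-protein staining of human foreskin fibroblasts […], normalized to DMSO with bidirectional curve fitting.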
Read-out in test [9]: Macrophage colony-stimulating factor (MCSF), CSF1 (gene 1435)
The test can be described thus: BSK_hDFCGF_MCSF: BioMAP Diversity Plus: hDFCGF Assay for Macrophage colony-stimulating factor (MCSF) Biomarker Activity (AID 2283060). The conditions noted are these: primary human foreskin fibroblasts; actives raise or lower the signal. The method in brief:
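Human foreskin primary fibroblasts were treated with test chemical for 24 h, and M-CSF was then measured by ELISA. Data were fitted bidirectionally against DMSO as the negative control and activity baseline.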

The nature of test [10]: BSK_hDFCGF_SRB: Viability Assessment in the BioMAP Diversity Plus: hDFCGF Assay (AID 2283061).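 Also: cells exposed to compound for 24 h before the read.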 The conditions noted are these: primary human foreskin fibroblasts. The method in brief: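 Human foreskin primary fibroblasts were treated with compound and assessed 24 h after dosing. Total protein was measured by sulforhodamine B staining (0.1% SRB after 10% TCA fixation, 560 nm read) as a cytotoxicity marker, with bidirectional fitting against DMSO baseline.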

Read-out in test [11]: TIMP metallopeptidase inhibitor 1 (TIMP1), TIMP1 (gene 7076)
The test can be described thus: BSK_hDFCGF_TIMP1: BioMAP Diversity Plus: hDFCGF Assay for TIMP metallopeptidase inhibitor 1 (TIMP1) Biomarker Activity (AID 2283062). The note with it: primary human foreskin fibroblasts; actives raise or lower the signal. The method in brief:
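Primary human foreskin fibroblasts in the hDFCGF system were dosed with compound for 24 h, then TIMP-1 was measured by ELISA. Activity was fitted bidirectionally relative to DMSO control; parallel SRB staining assessed cytotoxicity.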

Read-out in test [12]: Monokine induced gamma interferon (MIG), CXCL9 (gene 4283)
The test can be described thus: BSK_hDFCGF_MIG: BioMAP Diversity Plus: hDFCGF Assay for Monokine induced gamma interferon (MIG) Biomarker Activity (AID 2283063). The note with it: primary human foreskin fibroblasts; actives raise or lower the signal. A digest of the protocol:
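ELISA read-out of MIG from primary human dermal fibroblasts 24 h post-dosing. Gain or loss of signal fitted bidirectionally, DMSO as baseline.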

Read-out in test [13]: Matrix Metallopeptidase 1 (MMP1), MMP1 (gene 4312)
The test can be described thus: BSK_hDFCGF_MMP1: BioMAP Diversity Plus: hDFCGF Assay for Matrix Metallopeptidase 1 (MMP1) Biomarker Activity (AID 2283064). The note with it: primary human foreskin fibroblasts; actives raise or lower the signal. A digest of the protocol:
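Human foreskin fibroblasts exposed to chemical for 24 h; MMP1 detected by ELISA, with DMSO as baseline for bidirectional fitting.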

Read-out in test [14]: Vascular cell adhesion molecule 1 (VCAM1), VCAM1 (gene 7412)
Briefly: BSK_hDFCGF_VCAM1: BioMAP Diversity Plus: hDFCGF Assay for Vascular cell adhesion molecule 1 (VCAM1) Biomarker Activity (AID 2283065).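 As to AC50: VCAM-1 protein level quantified by ELISA after 24 h chemical exposure.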 The note with it: primary human foreskin fibroblasts; actives raise or lower the signal. The method in brief: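 Primary human foreskin fibroblasts (hDFCGF system) were dosed with chemical and VCAM-1 was measured by ELISA 24 h later. Bidirectional curve fitting used DMSO as negative control and activity baseline.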

Read-out in test [15]: Plasminogen activator inhibitor-1 (PAI1), SERPINE1 (gene 5054)
Briefly: BSK_hDFCGF_PAI1: BioMAP Diversity Plus: hDFCGF Assay for Plasminogen activator inhibitor-1 (PAI1) Biomarker Activity (AID 2283066). The note with it: primary human foreskin fibroblasts; actives raise or lower the signal. A digest of the protocol: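 Human skin fibroblast cultures receive chemical for 24 h before PAI-1 is measured by ELISA; signal changes are fitted bidirectionally against DMSO-treated wells.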

Read-out in test [16]: Intercellular Adhesion Molecule 1 (ICAM1), ICAM1 (gene 3383)
The test can be described thus: BSK_KF3CT_ICAM1: BioMAP Diversity Plus: KF3CT Assay for Intercellular Adhesion Molecule 1 (ICAM1) Biomarker Activity (AID 2283067). The note with it: primary human keratinocytes with fibroblasts; actives raise or lower the signal. A digest of the protocol:
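Human keratinocyte plus foreskin fibroblast primary co-culture was exposed to chemical for 24 h. ICAM-1 was then quantified by ELISA, and the data were fit bidirectionally against DMSO as the negative control and baseline.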

Read-out in test [17]: Interferon-gamma inducible Protein 10 (IP10), CXCL10 (gene 3627)
The test can be described thus: BSK_KF3CT_IP10: BioMAP Diversity Plus: KF3CT Assay for Interferon-gamma inducible Protein 10 (IP10) Biomarker Activity (AID 2283068). The note with it: primary human keratinocytes with fibroblasts; actives raise or lower the signal. A digest of the protocol:
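Signal is secreted/surface IP-10 by ELISA in a human primary skin co-culture of keratinocytes and foreskin fibroblasts, taken 24 h post-dosing; DMSO served as negative control.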

Test [18] in a line: BSK_KF3CT_SRB: Viability Assessment in the BioMAP Diversity Plus: KF3CT Assay (AID 2283069).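 Also: fitted for both signal gain and loss against DMSO baseline.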 The note with it: primary human keratinocytes with fibroblasts. A digest of the protocol:
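Overt cytotoxicity is assessed as total protein by sulforhodamine B staining in parallel human skin co-cultures at 24 h after dosing. DMSO serves as negative control and baseline.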

Read-out in test [19]: Interleukin-1 alpha (IL1a), IL1A (gene 3552)
The test can be described thus: BSK_KF3CT_IL1a: BioMAP Diversity Plus: KF3CT Assay for Interleukin-1 alpha (IL1a) Biomarker Activity (AID 2283070). The note with it: primary human keratinocytes with fibroblasts; actives raise or lower the signal. The method in brief:
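Readout is IL-1a level by ELISA, compared bidirectionally with DMSO as baseline. Cells: human keratinocytes co-cultured with foreskin fibroblasts, harvested 24 h post-dose.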

Read-out in test [20]: Epidermal growth factor receptor (EGFR), EGFR (gene 1956)
Briefly: BSK_hDFCGF_EGFR: BioMAP Diversity Plus: hDFCGF Assay for Epidermal growth factor receptor (EGFR) Biomarker Activity (AID 2283057). The conditions noted are these: primary human foreskin fibroblasts; actives raise or lower the signal. The method in brief: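 Cell-based multiplexed assay in primary human foreskin fibroblasts. EGFR is read by ELISA 24 h after treatment and compared with DMSO controls.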

The term AC50 denotes the concentration giving half of the maximal activity seen. On to `CCCCc1oc2ccccc2c1C(=O)c1cc(I)c(OCCN(CC)CC)c(I)c1`, for which the AC50 in [1] is 27.9 µM (active); in test [2] it was 24 µM (active); in test [3], 8.78 µM (active); in [4] it was 13.7 µM (active); in test [5], 25.3 µM (active); in [6], 7.23 µM (active). In addition, the AC50 is 10.3 µM (active) in test [7]; 3.97 µM (active) in [8]; 6.99 µM (active) in [9]; 4.64 µM (active) in test [10]; 9.35 µM (active) in test [11]; 10.2 µM (active) in test [12]. Besides, the AC50 in test [13] is 9.45 µM (active); in [14], 8.94 µM (active); in test [15] it was 4.81 µM (active); in test [16] it was 22.8 µM (active); in [17], 8.36 µM (active); in [18], 9.02 µM (active). Besides, the AC50 in test [19] was 9.69 µM (active).

In the case of `O=C1c2ccc(O)c(O)c2C(=O)c2c(O)ccc(O)c21`, the outcome in [1], in test [2], in test [3], in test [5], in [6] and in test [7] was inactive. For the same compound, the result in [8], in [9], in test [10], in test [11], in test [12] and in [13] was inactive. Also, the result in test [14], in test [15], in test [16], in test [17], in [18] and in test [19] was inactive. Further, the AC50 in test [4] was 0.0224 µM (active).

For `O=C1NS(=O)(=O)c2ccccc21`, the outcome in test [1], in test [2], in test [3], in [4], in test [5] and in test [6] was inactive. Further, the outcome in test [7], in [8], in test [9], in test [10], in [11] and in test [12] was inactive. For the same compound, the result in test [13], in test [14], in [15], in test [16], in [17] and in test [18] was inactive. In test [19], the result was inactive. Moreover, in test [5], the concentration at half-maximal activity (AC50) was 0.15 µM (active).

For the compound `Oc1ccc(Cc2ccccc2O)cc1`, the result in test [1], in [2], in [3], in [4], in [5] and in test [6] was inactive. Further, the result in test [20], in test [7], in test [8], in test [9], in test [10] and in test [11] was inactive. Further, the result in [12], in test [13], in test [14], in test [15], in test [16] and in test [17] was inactive. Besides, the outcome in test [18] and in [19] was inactive. Also, the concentration at half-maximal activity (AC50) was 3.97 µM (active) in test [5] and 33.6 µM (active) in test [8].

Turning to `C=CC(C)(CCC=C(C)C)OC(C)=O` (stereo not given), the outcome in test [1], in test [2], in [3], in test [6], in test [20] and in test [7] was inactive. Also, the result in [9], in test [11], in test [12], in test [13], in test [14] and in [16] was inactive. For the same compound, the outcome in [17], in test [18] and in [19] was inactive. The AC50 is 20 µM (active) in test [4]; 34.6 µM (active) in [5]; 24.7 µM (active) in test [8]; 36.1 µM (active) in test [10]; 29.8 µM (active) in test [15].
